According to PubChem BioAssay (NCI):
About 79,000 compounds went through this panel and 15% of them were active in at least one assay; those are over-represented in the sample as a whole. The source made the active and inactive calls. No stated cut-off is given here; in the data, active means growth inhibition above about 70%; inactive means the rest.

How the values were obtained:
[1] = NCI Yeast Anticancer Drug Screen. Data for the wt1 strain (AID 149);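 further: 0% = growth of vehicle-treated wt1 cultures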; conditions: S. cerevisiae wt1 strain (SPY 50644) growth inhibition, stronger effect = higher value
Summary of the method: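 Readout: yeast growth inhibition, normalised to vehicle controls, in the wt1 strain exposed to test compounds.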

[2] = NCI Yeast Anticancer Drug Screen. Data for the rad50EPP+ strain (AID 151);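 further: 0% = growth of vehicle-treated control cultures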; conditions: S. cerevisiae rad50 mutant strain, stronger effect = higher value
Summary of the method: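 Compounds were applied to the rad50EPP+ yeast strain, which bears a defined DNA repair alteration, and growth inhibition was determined relative to vehicle-treated cultures.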

[3] = NCI Yeast Anticancer Drug Screen. Data for the mgt1 strain (AID 153); conditions: S. cerevisiae mgt1 mutant growth inhibition, stronger effect = higher value
Summary of the method: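 Strain: mgt1 yeast, one of a set carrying defined DNA damage repair or cell cycle control alterations. Compound-treated growth compared with vehicle.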

[4] = NCI Yeast Anticancer Drug Screen. Data for the rad50 strain (AID 155);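 further: 0% = growth of vehicle-only cultures of the same strain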; conditions: S. cerevisiae rad50 strain growth inhibition, stronger effect = higher value
Summary of the method: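 Compounds were tested on a yeast strain with an engineered DNA damage repair alteration; the reported value is growth inhibition normalised to vehicle treatment.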

[5] = NCI Yeast Anticancer Drug Screen. Data for the mec2-1 strain (AID 157); conditions: S. cerevisiae mec2-1 strain, stronger effect = higher value
Summary of the method: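 Strain: mec2-1 (DNA repair/cell cycle alteration). Compound exposure, then growth measured; inhibition expressed relative to vehicle.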

[6] = NCI Yeast Anticancer Drug Screen. Data for the rad14 strain (AID 159);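 further: 0% = growth of vehicle-treated control cultures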; conditions: S. cerevisiae rad14 strain growth inhibition, stronger effect = higher value
Summary of the method: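 Compound-treated yeast with a defined DNA-repair lesion; growth inhibition normalised to vehicle-treated cultures.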

[7] = NCI Yeast Anticancer Drug Screen. Data for the sgs1 mgt1 strain (AID 161);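 further: 0% = growth of cultures given vehicle only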; conditions: S. cerevisiae sgs1 mgt1 strain, stronger effect = higher value
Summary of the method: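 Genetically altered yeast, compound exposure, growth inhibition relative to vehicle.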

[8] = NCI Yeast Anticancer Drug Screen. Data for the CLN2oe strain (AID 163);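 further: 0% = growth of vehicle-only control cultures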; conditions: S. cerevisiae CLN2oe strain, stronger effect = higher value
Summary of the method: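 Growth of a genetically modified yeast strain is measured after compound exposure and compared with cultures given vehicle alone.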

[9] = NCI Yeast Anticancer Drug Screen. Data for the cln2 rad14 strain (AID 165);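 further: 0% = growth equal to vehicle treated cultures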; conditions: S. cerevisiae cln2 rad14 strain, stronger effect = higher value
Summary of the method: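 Compounds are applied to the cln2 rad14 yeast strain, and growth is then compared with that of vehicle-treated cultures to give inhibition.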

[10] = NCI Yeast Anticancer Drug Screen. Data for the bub3 strain (AID 167); conditions: S. cerevisiae bub3 mutant strain, stronger effect = higher value
Summary of the method: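 Growth of a checkpoint-deficient yeast mutant is measured after compound exposure. Values represent inhibition relative to vehicle.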

[11] = NCI Yeast Anticancer Drug Screen. Data for the wt2 strain (AID 169);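 further: 0% = growth of vehicle-treated yeast cultures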; conditions: S. cerevisiae wt2 strain growth inhibition, stronger effect = higher value
Summary of the method: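 This strain belongs to a panel of yeast strains with defined genetic alterations in DNA damage repair or cell cycle control. Compounds are applied, and growth inhibition is measured against vehicle-treated cultures.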

[12] = NCI Yeast Anticancer Drug Screen. Data for the mlh1 strain (AID 171);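 further: 0% = growth of vehicle-treated control cultures of the same strain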; conditions: S. cerevisiae mlh1 strain growth inhibition, stronger effect = higher value
Summary of the method: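 Growth of the mutant yeast strain after compound exposure, expressed as inhibition relative to vehicle-only controls.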

[13] = NCI Yeast Anticancer Drug Screen. Data for the sgs1 strain (AID 173);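 further: 0% = growth of vehicle-only control cultures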; conditions: S. cerevisiae sgs1 mutant, stronger effect = higher value
Summary of the method: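 Growth of a yeast strain bearing a defined genetic alteration is measured after compound treatment. Inhibition is expressed relative to vehicle-only controls.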

[14] = NCI Yeast Anticancer Drug Screen. Data for the mlh1 rad18 strain (AID 175); conditions: S. cerevisiae mlh1 rad18 strain growth inhibition, stronger effect = higher value
Summary of the method: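 Read-out is yeast growth inhibition, calculated against vehicle-only controls. The compound was applied to a strain engineered with DNA damage repair alterations.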

[15] = NCI Yeast Anticancer Drug Screen. Data for the rad18 strain (AID 177); conditions: S. cerevisiae rad18 mutant growth inhibition, stronger effect = higher value
Summary of the method: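 Growth of the mutant yeast strain after compound exposure, normalised to vehicle-only cultures.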

[16] = NCI Yeast Anticancer Drug Screen. Data for the rad52 strain (AID 147);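 further: 0% = growth of vehicle-treated control cultures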; conditions: S. cerevisiae rad52 mutant growth inhibition, stronger effect = higher value
Summary of the method: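 Compounds are applied to a genetically defined yeast strain lacking normal DNA damage repair, and inhibition of growth is expressed relative to cultures given vehicle only.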

[17] = at 5.0 µM (retest, dose inferred, filed as 0.5)
[18] = at 50.0 µM (retest, dose inferred, filed as 5.0)

Measured: growth inhibition

OC1C#CCSCC#C/C=C\1 (stereo not drawn)
active: [1]; at 100.0 µM 97% | [2]; at 100.0 µM 86% | [3]; at 100.0 µM 95% | [4]; [18] 100% | [4]; at 50.0 µM 81.3% | [4]; at 100.0 µM 97% | [5]; [18] 100% | [5]; at 50.0 µM 78.4% | [5]; at 100.0 µM 97% | [6]; at 100.0 µM 98% | [7]; [18] 96% | [7]; at 50.0 µM 70.4% | [8]; at 100.0 µM 77% | [9]; [18] 93% | [10]; [18] 97% | [10]; at 50.0 µM 84.2% | [10]; at 100.0 µM 96% | [11]; at 100.0 µM 95% | [12]; at 100.0 µM 96% | [13]; at 100.0 µM 97% | [14]; [18] 100% | [14]; at 50.0 µM 79.2% | [15]; at 100.0 µM 92%
inactive: [1]; at 1.2 µM 9% | [1]; at 3.7 µM 3% | [1]; at 11.0 µM 14% | [1]; at 33.0 µM 55% | [2]; at 1.2 µM -22% | [2]; at 3.7 µM 15% | [2]; at 11.0 µM 13% | [2]; at 33.0 µM 23% | [3]; at 1.2 µM 9% | [3]; at 3.7 µM 2% | [3]; at 11.0 µM 14% | [3]; at 33.0 µM 43% | [4]; at 1.2 µM -24% | [4]; at 3.7 µM -17% | [4]; [17] 53% | [4]; at 11.0 µM 34% | [4]; at 33.0 µM 65% | [5]; at 1.2 µM 1% | [5]; at 3.7 µM 18% | [5]; [17] 62% | [5]; at 11.0 µM 14% | [5]; at 33.0 µM 54% | [6]; at 1.2 µM 4% | [6]; at 3.7 µM 6% | [6]; at 11.0 µM 12% | [6]; at 33.0 µM 51% | [7]; [17] -4% | [8]; at 1.2 µM -22% | [8]; at 3.7 µM 3% | [8]; at 11.0 µM -15% | [8]; at 33.0 µM -3% | [9]; [17] 60% | [9]; at 50.0 µM 52% | [10]; at 1.2 µM -8% | [10]; at 3.7 µM -16% | [10]; [17] 16% | [10]; at 11.0 µM 17% | [10]; at 33.0 µM -10% | [11]; at 1.2 µM -21% | [11]; at 3.7 µM -17% | [11]; at 11.0 µM 6% | [11]; at 33.0 µM -9% | [12]; at 1.2 µM -1% | [12]; at 3.7 µM 4% | [12]; at 11.0 µM 15% | [12]; at 33.0 µM 46% | [13]; at 1.2 µM 20% | [13]; at 3.7 µM 11% | [13]; at 11.0 µM 27% | [13]; at 33.0 µM 67% | [14]; [17] 62% | [15]; at 1.2 µM -27% | [15]; at 3.7 µM -21% | [15]; at 11.0 µM 4% | [15]; at 33.0 µM 49%

BrC/C=C/C[P+](c1ccccc1)(c1ccccc1)c1ccccc1
inactive: [16]; at 1.2 µM 8% | [16]; at 3.7 µM 27% | [1]; at 1.2 µM 4% | [1]; at 3.7 µM 9% | [2]; at 1.2 µM -12% | [2]; at 3.7 µM -14% | [2]; at 11.0 µM -8% | [2]; at 33.0 µM 45% | [4]; at 1.2 µM 7% | [4]; at 3.7 µM 13% | [5]; at 1.2 µM 5% | [5]; at 3.7 µM 12% | [5]; [17] 23% | [5]; [18] 23%
active: [16]; at 11.0 µM 96% | [16]; at 33.0 µM 98% | [16]; at 100.0 µM 99% | [1]; at 11.0 µM 94% | [1]; at 33.0 µM 98% | [1]; at 100.0 µM 98% | [2]; at 100.0 µM 91% | [4]; [17] 79% | [4]; at 11.0 µM 93% | [4]; at 33.0 µM 98% | [4]; [18] 79% | [4]; at 50.0 µM 90% | [4]; at 100.0 µM 98% | [5]; at 11.0 µM 96% | [5]; at 33.0 µM 98% | [5]; at 50.0 µM 92.9%
